# ELG1 genotoxic: genotoxicity induction in ELG1-luciferase HEK293T cells. AID 504466. Potency, µM (doses to about 46 µM), inactives show at the highest dose activity change, positive = activation, most hits filed as activators. 1.3% of 330,000 active. HEK293T ELG1-luciferase reporter, luminescence, 16 h; also: % of control where 0% means no effect; nearly all actives have a fitted effect of over 60% in size
#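 Step 1: seed 2,000 HEK293T ELG1-luciferase cells per well. Step 2: add compound or DMSO, incubate 16 hr at 37 °C. Step 3: ONE-Glo, 30 min at room temperature, read luminescence.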
# SMN2 splice up: enhancers of SMN2 splice variant expression | 2.8% of 210,000 active | Potency, µM (series often up to 46.1 µM), for the others: top-dose activity change, positive = activation, usual class: activators | HEK293 SMN2-luciferase splicing reporter, luminescence, 30-36 h; also: % of control where 0% means no effect; nearly all actives have a fitted effect of over 55% in size
#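 qHTS luciferase splicing reporter: luminescence rises when SMN2 exon 7 is included in transfected HEK293 cells. Compound exposure lasted 30-36 h at 37C, with 4.5 mM final sodium butyrate as control, followed by a ONE-Glo read.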
# FLuc counter: firefly luciferase modulation, counter-screen for miR-21 project; P08659; 6.9% of 360,000 active; purified FLuc, Km substrates, luminescence inhibition; Potency, µM (series often up to 57.5 µM), inactives show top-dose activity change, negative = inhibition, usual class: inhibitors;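 also: plate controls were vehicle for no effect and reference inhibitor for full effect; nearly all actives have a fitted effect of over 55% in size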
# Target sequence (P08659 whole entry, looked up): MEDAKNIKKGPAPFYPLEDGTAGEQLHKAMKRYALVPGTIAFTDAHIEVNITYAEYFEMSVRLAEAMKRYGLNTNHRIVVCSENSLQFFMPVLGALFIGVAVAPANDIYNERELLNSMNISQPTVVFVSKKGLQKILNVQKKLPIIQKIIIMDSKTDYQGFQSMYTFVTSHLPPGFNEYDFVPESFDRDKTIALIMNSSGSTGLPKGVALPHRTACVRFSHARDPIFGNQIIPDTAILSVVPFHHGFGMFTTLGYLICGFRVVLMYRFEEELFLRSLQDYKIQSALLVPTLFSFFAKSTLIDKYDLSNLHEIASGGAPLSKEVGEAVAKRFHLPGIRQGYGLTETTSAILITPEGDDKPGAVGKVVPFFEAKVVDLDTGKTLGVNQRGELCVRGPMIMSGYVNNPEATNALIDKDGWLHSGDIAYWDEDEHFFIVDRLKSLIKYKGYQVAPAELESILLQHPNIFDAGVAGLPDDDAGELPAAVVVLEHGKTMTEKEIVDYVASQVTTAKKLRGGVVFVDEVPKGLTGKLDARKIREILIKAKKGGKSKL
#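 Biochemical qHTS of compounds, final roughly 60 µM downward over six points, against 10 nM purified firefly luciferase using Km concentrations of substrates (10 uM D-luciferin, 10 uM ATP) in Tris acetate pH 7.5 buffer; luminescence output.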
# ELG1 repair inh: ELG1-dependent DNA repair inhibition; Potency, µM (highest dose often 46.1 µM), inactives show at the top dose activity change, negative = inhibition, actives largely listed as inhibitors; 2.3% of 330,000 active; AID 504467; HEK293T ELG1-luciferase reporter, luminescence, 16 h; DNA damage induced by 5-fluorouridine; also: % is scaled to controls: 0 for no effect and ±100 for the full control effect; nearly all actives have a fitted effect of over 55% in size
#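 5-Fluorouridine DNA damage + compound/DMSO, 2,000 cells/well, 16 h, 37 °C/5% CO2. ONE-Glo, 30 min RT, luminescence. Readout = decrease in reporter signal.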
# NPC1 prom act: activates the NPC1 promoter; Huh7 NPC1 promoter luciferase reporter, 24 h; Potency, µM (top dose mostly 9.22 µM), for inactives: top-dose activation, most hits filed as activators; 2.4% of 320,000 active; also: % of control where 0% means no effect; nearly all actives have a fitted effect of over 60% in size
#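 Luciferase expression driven by the NPC1 promoter was measured in stably transfected Huh7 cells after a 24 h compound incubation, using a luciferase reagent and a luminescence read.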
# Rab9 prom act: activates the Rab9 promoter. 2.8% of 320,000 active. Huh7 Rab9 promoter-luciferase reporter, luminescence, 24 h. Potency, µM (titrated, usually from 9.22 µM), for the others: top-dose activation, negative = inhibition, actives largely listed as activators; also: % of control where 0% means no effect; nearly all actives have a fitted effect of over 60% in size
#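 Luminescence read-out: Huh7 cells stably expressing Rab9-luciferase, treated 24 h with compound at 37 °C, then lysed with luciferase reagent for 10 min at ambient before reading.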
# The depositor's hits bear a star; ? = inconclusive; nt = not tested or not shown; ! = a repeat was not active; [ ] = another dose, or the depositor's remark. Hits are enriched below; roughly 9.4% of the tested compounds scored in any of these assays. Calls follow the shape of the dose curve; as a rule, active = well fitted curve in the direction sought with a large enough effect; inconclusive = small, poorly fitted or top-dose-only effect, or another doubt; inactive = no such curve, though single readings can be large; an effect the other way counts as inactive or inconclusive. Potency is read from the fitted curve at half-maximal effect.
SMILES,ELG1 genotoxic,SMN2 splice up,FLuc counter,ELG1 repair inh,NPC1 prom act,Rab9 prom act
CCOc1ccccc1CNC(=O)c1cc2n(n1)CCCN(Cc1ccc(C)cc1)C2=O,nt,nt,-13%,nt,nt,nt
Cc1nc2cc(NC(=O)NCCCO)ccc2o1,3%,nt,-2%,-13%,2%,-3%
O=c1c(Cl)cc(Cl)nn1-c1ccccc1,-12%,4%,2%,23µM*,-10%,8%
COc1ccc(-c2[nH]ncc2/C=C(/C#N)C(=O)NC2CCCCC2)cc1,-2%,-14%,12%,?,-1%,1%
CCn1c(-c2ccc3ncccc3c2)n[nH]c1=S,0%,-14%,3%,3%,-4%,2%
CC(C)(C)c1ccc2c(c1)OC(C(=O)N/N=C\c1ccncc1)CO2 (stereo not given),-5%,nt,?,15µM*,-4%,-1%
CCc1cccc(C)c1NC(=O)NC1COc2ccccc2C1 (stereo not given),nt,nt,-2%,nt,nt,nt
COC(=O)Nc1nnc(/C=C/c2ccccc2)s1,?,20µM*,5.4µM*,?,19%,22%
CCc1nnc(NC(=O)c2ccc(Cl)nc2)s1,?,26%,13µM*,?,26%,?
ClCc1csc(N/N=C/c2cccs2)n1,1%,nt,15µM*,7%,4%,21%
CCn1c(C(=O)N2CCC(C(=O)N3CCN(c4ccccn4)CC3)CC2)cc2sccc21,-44%,-60%,6%,13µM*,-2%,1%
Cc1cccc(NC(=O)C2CCC(CNS(=O)(=O)c3csc(C(N)=O)c3)CC2)c1C (stereo not given),nt,nt,-1%,nt,nt,nt
CC(C)(C)c1ccc(NC(=O)Nc2ccc(OCC(=O)N3CCOCC3)cc2)cc1,?,16µM*,0.48µM*,?,3.2µM*,2.2µM*
Cc1ccc(CSc2ncnc3c2cnn3-c2ccc(C)cc2)cc1,14%,?,-10%,?,?,?
O=C(O)Cc1cn(-c2ccccc2)nc1-c1ccccc1,0%,0%,-23%,3%,2%,-6%
CCN(CC)c1ccc(-c2nnc(SCC(=O)N(CCOC)c3c(N)n(CC(C)C)c(=O)[nH]c3=O)o2)cc1,0%,nt,6.7µM*,-26%,-3%,-1%
S=C(Nc1ccc(Br)cc1)Nc1ccc2c(c1)OCCO2,?,nt,12µM*,?,?,?
COc1cc(/C=C/C(=O)N(C)CC(=O)Nc2ccccc2SC)cc(OC)c1OC,0%,nt,nt,16µM*,nt,nt
COc1cccc(-c2ccnc3c(-c4ccccc4)c(C)nn23)c1,nt,?,11µM*,nt,nt,nt
CCc1nnc(NC(=O)/C=C/c2cccs2)s1,23µM*,?,-16%,?,?,3.5µM*
Cc1cccc(NC(=O)Cn2c(=O)n(CCCS(=O)(=O)C3CCCCC3)c(=O)c3ccccc32)c1,nt,1%,-6%,nt,nt,nt
CCCCOC(=O)Nc1ccc(N2CCOCC2)cc1,?,11µM*,15µM*,?,?,3.2µM*
COc1cccc(/C=N/NC(=O)CNC(=O)C(c2ccccc2)c2ccccc2)c1O,?,nt,4.8µM*,-29%,-36%,-7%
CS(=O)(=O)N(CC(=O)Nc1ccc2c(c1)OCO2)c1ccccc1,8%,-7%,3%,10%,1%,0%
CC(C)(CNC(=O)c1ccc(-c2ccccc2Cl)o1)N1CCOCC1,13µM*,nt,?,?,?,?
SMILES,ELG1 genotoxic,SMN2 splice up,FLuc counter,ELG1 repair inh,NPC1 prom act,Rab9 prom act
CC(C)C[C@@H](CC(=O)N[C@@H](CCCN)CC(=O)N[C@@H]1CCNC[C@H]1C(=O)N[C@H](CC(=O)N[C@@H](CCC(=O)O)CC(=O)O)CC(C)C)NC(=O)[C@@H]1CCCC[C@H]1N,nt,1%,nt,nt,nt,nt
O=S(=O)(c1cccc2nonc12)N1CCN(c2ccc(F)cc2)CC1,6%,nt,27µM*,?,-1%,-8%
COc1cccc(/C=N/Nc2nc3ccccc3n3cnnc23)c1,-1%,-6%,-6%,?,-1%,-7%
CC(C)Oc1ccc(C(=O)N(Cc2ccc(N(C)C)cc2)C2CCS(=O)(=O)C2)cc1 (stereo not given),nt,-1%,0%,nt,nt,nt
COc1cc(/C=C2\SC(N)=NC2=O)ccc1O,-22%,nt,?,10µM*,1%,-4%
COCc1nc(-c2ccc(-c3ccc(OC)cc3)nc2OC)no1,12%,19%,?,?,13%,24%
Oc1ccc(-c2nc(-c3ccc(O)c(O)c3)cs2)cc1,?,20µM*,15µM*,?,-4%,5%
COc1ccc2nc(Cl)c(/C=N/Nc3ccccn3)cc2c1,?,?,0.54µM*,?,28%,?
CCCOc1ccc(C2C(=O)N(C3CCCCCC3)CC(=O)N2C(C)C)cc1OC (stereo not given),nt,nt,-1%,nt,nt,nt
O=C(Nc1ccc(Cl)cc1)C1=Cc2cc(Cl)ccc2OC1,-5%,27%,-4%[2.3 µM],-13%,2%,0%
COc1ccc(-c2cc(C(F)F)n3ncc(C(=O)NCC4CCCO4)c3n2)cc1 (stereo not given),-13%,-8%,8%,2.1µM*,-1%,-1%
COc1ccc2nc(SCC(=O)N3CCNC3=O)[nH]c2c1,?,?,21µM*,?,2.5µM*,2µM*
O=C(CCSc1ccccn1)Nc1ccc(Br)cc1,?,14µM*,12µM*,?,?,3.5µM*
O=C(Nc1ccc2c(c1)CCCN2C(=O)c1cccs1)c1ccccc1C(F)(F)F,nt,nt,-3%,nt,nt,nt
CCOc1ccc(C(=O)Nc2ccc(-c3cc4ccccc4oc3=O)cc2)cc1Br,nt,1%,-4%,nt,nt,nt
CCC(=O)N1CCc2cc(Br)cc(S(=O)(=O)NCCc3ccccc3Cl)c21,nt,-35%,3%,nt,nt,nt
COc1cccc(OCCCCSc2ncccn2)c1,?,18%,?,?,13%,16%
COCCn1c(SC)nnc1-c1c[nH]c2ccccc12,11%,-1%,-8%,15%,2%,-5%
Cc1cccc(Cn2c(=O)n(CCc3ccccc3)c(=O)c3c(C)c(C)sc32)c1,nt,-7%,5%,nt,nt,nt
Cc1ccc(OCCCC(=O)Nc2sc3c(c2C(N)=O)CCCC3)cc1,nt,-18%,?,nt,nt,nt
O=C(COC(=O)C1CC1)Nc1ccc(N=Nc2ccccc2)cc1,21µM*,6.3µM*,?,?,3.5µM*,0.63µM*
O=C(Cc1ccccc1)N/N=C/c1cc(Br)cc(Br)c1O,7%,nt,?,6.5µM*,-9%,0%[1.84 µM]
O=C(N/N=C/c1c[nH]c2ccccc12)c1cccc(O)c1,17%,nt,11µM*,?,0%,-4%
O=C(Nc1ccc(N2CCN(C(=O)c3ccco3)CC2)cc1)c1ccc(F)cc1,-8%,-29%,-12%,21µM*,2%,-4%
CCc1cc(C(=O)N2CCN(c3ccccc3)CC2)no1,nt,0%,-14%,nt,nt,nt
CC(=O)COc1ccc2c(c1C)O/C(=C\c1ccco1)C2=O,?,nt,5.4µM*,?,?,?
